# Measurements: PubChem BioAssay (NCATS)
# Values joined by “and” are separate entries in the source; they are usually repeats but may differ in a detail not shown here. Equal values may be shown once. Results filed as inconclusive are left out. Unmarked numbers belong to inactive results. Active and inactive are the calls of the source. Calls come from the whole dose curve; as a rule, active = well fitted cell-killing curve with a large enough effect in the repeat runs; inconclusive = weak or mixed curves; inactive = flat fitted curve, though single readings scatter.
# Test: qHTS assay for small molecule agonists of the antioxidant response element (ARE) signaling pathway measured by Nrf2-dependant transcriptional activity - cell viability counter screen (AID 720653)
# Conditions: ARE-bla HepG2 viability, CellTiter-Glo ATP luminescence, 16 h; max response: active compounds read low
# Text: National Center for Advancing Translational Sciences [NCATS] NIH Chemical Genomics Center [NCGC] U.S. Environmental Protection Agency [EPA] National Institutes of Environmental Health Sciences [NIEHS] National Toxicology Program [NTP] Assay Overview: Oxidative stress has been implicated in the pathogenesis of a variety of diseases ranging from cancer to neurodegeneration. The antioxidant response element (ARE) signaling pathway plays an important role in the amelioration of oxidative stress. The CellSensor ARE-bla HepG2 cell line (Invitrogen) can be used for analyzing the Nrf2/antioxidant response signaling pathway. Nrf2 (NF-E2-related factor 2) and Nrf1 are transcription factors that bind to AREs and activate these genes. The CellSensor ARE-bla HepG2 cell line contains a beta-lactamase reporter gene under control of the Antioxidant Response Element (ARE) stably integrated into HepG2 cells. The activation of the report gene under culture conditions can be detected by fluorescence intensity. The cytotoxicity of the compounds against the ARE-bla HepG2 cell line was quantified by measuring the intracellular ATP content.
# Assay Protocol Summary: ARE-bla HepG2 cells were dispensed at 2,000 cells/5 ul/well in 1536-well black wall/clear bottom plates using a Multidrop Combi (ThermoFisher Scientific, Waltham, MA) dispenser. After the assay plates were incubated at 37C/5% CO2 for 5 hrs, 23 nL of compounds dissolved in DMSO, positive controls or DMSO only was transferred to the assay plate by a pintool work station (Kalypsys, San Diego, CA). The plates were incubated at 37C/5% CO2 for 16 hrs. After 1 uL of LiveBLAzer B/G FRET substrate was added using a Flying Reagent Dispenser (FRD) (Aurora Discovery, San Diego, CA), the assay plates were incubated at room temperature for 2 hrs. The fluorescence intensity was measured by an Envision (PerkinElmer, Shelton, CT) plate reader. Cell viability using CellTiter Glo viability assay (Promega, Madison, WI) was also measured by adding 4 ul/well of CellTiter-Glo reagent into the same assay plate using a FRD. After 30 min incubation at room temperature, the luminescence intensity in the plates was measured using a ViewLux (PerkinElmer) plate reader.
# % is set by controls: 0 for no effect and ±100 for the full control effect; potency is the fitted concentration of half-maximal effect.
SMILES,max response,Potency
Nc1ccc2cc3ccccc3cc2c1,-4.4%,
CCCCCCCC[N+](CCCCCCCC)(CCCCCCCC)CCCCCCCC,,28.2 µM (active)
CC1(C)CCC(C)(C)c2cc(C(=O)Nc3ccc(C(=O)O)cc3)ccc21,-7.97%,
O=C1OC(O)C(C(Cl)Cl)=C1Cl (stereo not drawn),-27.5%,
Cc1cccc(O)c1C,-1.51%,
CNc1ccc(O)cc1,-24.5%,
O=C1OC2(c3cc(Br)c(O)c(Br)c3Oc3c2cc(Br)c(O)c3Br)c2c(Cl)c(Cl)c(Cl)c(Cl)c21,-22.4%,
c1cc(OCC2CO2)cc(OCC2CO2)c1 (stereo not drawn),-40% and -11.6%,
C/C=C1\C(=O)C[C@H]2[C@@H]3CCC4=CC(=O)CC[C@]4(C)[C@H]3CC[C@]12C,-11.4%,
O=C=Nc1ccc(Cc2ccc(N=C=O)cc2)cc1,-1.3% and -0.206%,
C=CC(=O)OCCOCCOC(=O)C=C,-8.93%,
c1ccc2c(c1)-c1cccc3c1c-2cc1ccccc13,-12.4% and -4.83%,
C=C(C)c1ccccc1,-8.93%,
O=c1oc2cc(O)ccc2c2oc3cc(O)ccc3c12,-3.33%,
CN1[C@H]2CC(OC(=O)[C@H](CO)c3ccccc3)C[C@H]1[C@H]1O[C@H]12 (stereo partly drawn),0.433% and 4.93%,
O=C(OCC(COC(=O)c1ccccc1)(COC(=O)c1ccccc1)COC(=O)c1ccccc1)c1ccccc1,3.26%,
CC(=O)Nc1ccc(C(=O)CCl)cc1,,39.8 µM (active)
O=[N+]([O-])c1cc([N+](=O)[O-])c2ccc(S(=O)(=O)O)cc2c1O,17.2%,
CN(C)c1ccc(C2(c3ccc(N(C)C)cc3)OC(=O)c3cc(N(C)C)ccc32)cc1,7.4%,
CCC(C)Nc1ccc(NC(C)CC)cc1 (stereo not drawn),,22.4 µM (active)
CO[C@H]1/C=C/O[C@@]2(C)Oc3c(C)c(O)c4c(O)c(c5c(c4c3C2=O)NC2(CCN(CC(C)C)CC2)N=5)=NC(=O)/C(C)=C\C=C\[C@H](C)[C@H](O)[C@@H](C)[C@@H](O)[C@@H](C)[C@H](OC(C)=O)[C@@H]1C,-17.5%,
CCCCCC/C(C=O)=C\c1ccccc1,3.47%,
Cc1cc(C(C)(C)CC(C)(C)C)ccc1OCCOCC[N+](C)(C)Cc1ccccc1,-8.26%,
Oc1ccc2cc(SSc3ccc4cc(O)ccc4c3)ccc2c1,-8.42%,
O=Cc1ccc(Cl)c(Cl)c1,7.11%,
c1ccc2c(c1)ccc1cc3c(ccc4ccccc43)cc12,-11.9%,
CC1CCC(C(C)C)C(O)C1 (stereo not drawn),1.08%,
O=C(/C=C/c1ccc(O)c(O)c1)OC1C[C@](O)(C(=O)O)C[C@@H](O)[C@H]1O (stereo partly drawn),-1.61% and -3.17%,
